# Shown are actives, neighbours in structure and some others; about 2.3% of the full set was active somewhere.
# Mcl-1 Bim block: disrupts Bim peptide binding to human Mcl-1; Q07820; Bead-based flow cytometry, Bim peptide-Mcl-1 binding; inhibition, % at 10 µM; 190,000 compounds, 0.1% hits; AID 1009; in the data active = inhibition above about 40%;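 note: 0% = no compound tracer wells and 100% = peptide blocker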
# Target sequence (Q07820 whole entry, looked up): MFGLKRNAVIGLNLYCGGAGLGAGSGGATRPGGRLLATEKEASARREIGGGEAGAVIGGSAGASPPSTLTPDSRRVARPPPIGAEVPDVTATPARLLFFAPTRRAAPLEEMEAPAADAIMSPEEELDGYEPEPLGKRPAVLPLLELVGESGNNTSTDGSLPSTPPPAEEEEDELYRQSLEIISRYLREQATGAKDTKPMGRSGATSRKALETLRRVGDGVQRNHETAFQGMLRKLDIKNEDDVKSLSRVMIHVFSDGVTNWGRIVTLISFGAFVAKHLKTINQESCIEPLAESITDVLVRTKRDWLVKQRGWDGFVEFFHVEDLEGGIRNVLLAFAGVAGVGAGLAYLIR
# MCL1 BIM primary: disrupts human MCL1 binding to BIM-BH3 peptide. GST-MCL1 / FITC-Bim-BH3 fluorescence polarization. AID 2057. 320,000 compounds, 0.68% hits. inhibition, % at 10.9 µM. Q07820;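 active = inhibition above the mean inhibition of all tested compounds plus 3 SD, set per campaign, cut at about 40% in these data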;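 note: 0% = DMSO wells and 100% = unlabeled Bim-BH3 peptide control; higher means more loss of mP so more displacement of Bim peptide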
# Bcl-xL primary: blocks human Bcl-xL binding to Bim BH3 peptide. GST-Bcl-xL / FITC-Bim BH3 peptide fluorescence polarization. 320,000 compounds, 0.7% hits. inhibition, % at 10.9 µM. AID 2129;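 active = inhibition above the mean of all tested compounds plus 3 SD, cutoff set per campaign, cut at about 30% in these data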;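 note: 0% = DMSO wells and 100% = unlabeled Bim-BH3 peptide competitor; inhibitors lower millipolarization by displacing the labeled peptide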
# Target sequence (Q07817 whole entry, looked up): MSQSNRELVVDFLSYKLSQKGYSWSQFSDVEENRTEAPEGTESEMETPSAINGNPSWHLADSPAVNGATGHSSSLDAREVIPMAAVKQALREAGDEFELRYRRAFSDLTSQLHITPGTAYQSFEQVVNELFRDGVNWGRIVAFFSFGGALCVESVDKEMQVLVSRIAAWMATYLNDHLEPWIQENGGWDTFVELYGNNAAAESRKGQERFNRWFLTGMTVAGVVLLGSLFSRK
# GLD-1 TGE inh: GLD-1-TGE RNA interaction inhibition (C. elegans); purified GLD-1 + fluorescein TGE RNA, fluorescence polarization; 320,000 compounds, 0.44% hits; inhibition, % at 5.96 µM; Q17339;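 active = percent inhibition above a per-plate cutoff, the plate mean of test compounds plus 3 SD, cut at about 30% in these data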;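 note: 0% = DMSO wells with GLD-1 and probe and 100% = wells lacking GLD-1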
# Mcl1 Bid PPI: Mcl-1/Bid interaction inhibition | Q07820 | AID 1021 | 220,000 compounds, 0.97% hits | inhibition, % at 21.7 µM | TR-FRET Mcl-1/Bid-Dy647 peptide binding, 1536-well;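 active = compounds that cut the binding signal by more than half at the single screening dose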;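 note: His-tagged Mcl-1 with europium anti-His antibody binding Bid BH3 peptide; 0% = Mcl-1 plus peptide wells and 100% = peptide-only wells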
# Mcl1-Noxa inh: disrupts binding of human Mcl-1 to Noxa peptide; Q07820; TR-FRET Mcl-1/Noxa peptide binding, 2 h; inhibition, % at 21.7 µM; 220,000 compounds, 1.5% hits; AID 1022;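 active = compounds that cut the protein-peptide binding signal by more than 50% relative to plate controls in a single-dose test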;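 note: His-tagged Mcl-1 with rhodamine Noxa BH3 peptide and terbium anti-His antibody; 0% = Mcl-1 plus Noxa peptide wells and 100% = peptide-only wells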
# Active calls of the source: *; . = no result shown.
SMILES,Mcl-1 Bim block,MCL1 BIM primary,Bcl-xL primary,GLD-1 TGE inh,Mcl1 Bid PPI,Mcl1-Noxa inh
CCN(Cc1nc2ccccc2c(=O)[nH]1)Cc1nc2ccsc2c(=O)[nH]1,0,1,3,-6,-75,-66
O=C(c1cc(F)ccc1F)C1CCCN(C(=O)CCc2cnccn2)C1 (centres undefined),-3,1,-2,-1,-17,-3
C#CCOCCOCCOCCNc1nc(N2CCN(C(=O)[C@H](CCCCN)n3cc([C@@H](N)CC(C)C)nn3)CC2)nc(N2CCN(C(=O)[C@H](Cc3cc4ccccc4[nH]3)n3cc([C@@H](N)Cc4ccc(O)cc4)nn3)CC2)n1,1,-2,0,7,60*,37
COCCn1c(SCC(=O)Nc2ccccc2C)nc2c(oc3ccccc32)c1=O,-4,11,4,17,54*,5
CCCc1nc2ccccc2c(NC(=O)CN(CC)CC)c1CC,-5,-2,3,0,62*,26
Cc1ccc(NC(=O)CN2C(=O)N/C(=C/c3ccco3)C2=O)cc1,1,25,7,5,-23,61*
CCOc1ccc(NC(=O)CN(C)C(=O)CCCn2c(=O)oc3ccccc32)cc1OCC,.,-9,-10,-3,.,.
CCN(CC)CCn1nc2c3c(cccc3c1=O)-c1ccccc1-2,-1,6,3,0,-3,70*
CC1=C(C#N)c2nc(N)c(C#N)c(C)c2/C1=C\c1ccc(-c2ccccc2C(=O)O)o1,5,.,.,.,-6,82*
COc1ccc(NS(=O)(=O)c2ccc(O)c(NC(=O)c3cc4c(C)nn(-c5ccc(F)cc5)c4s3)c2)cc1,2,-2,7,5,7,65*
N=C1/C(=C/c2cccn2-c2ccc([N+](=O)[O-])cc2)C(=O)N=C2SC=CN12,-7,21,4,3,-63,61*
CNC(=S)Nc1ccc(C)c(NC(=S)NC)c1,-5,12,10,8,-20,58*
NC(=O)c1nsc(C(=O)N(Cc2cccnc2)C(C(=O)NCc2ccc(F)cc2)c2ccc(F)cc2)c1N (centres undefined),.,1,-2,-6,.,.
Cc1cccc(NCc2nc3ccccc3n2C)c1,0,-11,-3,5,-25,6
COc1ccccc1-c1nc(SCC(=O)N(C)c2ccccc2)c2c(=O)n(C)c(=O)n(C)c2n1,0,2,7,2,57*,35
COc1ccc(-n2nc3cc(C)c(N)c(Br)c3n2)cc1,2,8,7,-3,-28,89*
O=C1c2ccccc2C(=O)C1c1nccc2ccccc12,1,15,8,2,35,58*
COc1ccc(CCN(C)C(=S)Nc2cccc(C)c2)cc1OC,.,12,4,6,.,.
CCOc1ccc(C=Nc2cccc3ncccc23)cc1,0,9,4,1,-42,24
COc1cc(/C=C2\S/C(=N/S(=O)(=O)Cc3ccccc3)NC2=O)c([N+](=O)[O-])cc1OC,.,23,28,19,6,11
Cn1c(=O)c(C(=O)Nc2ccccc2S(N)(=O)=O)c(O)c2ccccc21,.,25,34*,1,2,-3
CS(=O)(=O)C1=NSC2=NC(=O)/C(=C\c3cccn3-c3ccc(Cl)cc3)C(=N)N21,14,17,19,14,-14,92*
O=C(Nc1ccc2nsnc2c1)N1CCCCC1,-4,0,5,0,-6,14
COC(=O)CNc1ccc2c(c1)OCO2,2,30,31*,15,-39,1
C=CCNCCCOc1ccc(Cl)cc1Br,-2,-2,2,3,77*,25
SMILES,Mcl-1 Bim block,MCL1 BIM primary,Bcl-xL primary,GLD-1 TGE inh,Mcl1 Bid PPI,Mcl1-Noxa inh
CCNc1nc(NCc2ccccc2)nc(SCC(=O)Nc2ccccc2)n1,-5,-2,4,8,53*,10
CSc1ncccc1C(=O)OCC(=O)NCCCc1ccccc1,.,.,.,1,.,.
CCOc1ccc(NCc2cccn2-c2nnc(N3CCC(C(=O)NCCCN4CC(C)CC(C)C4)CC3)s2)cc1 (centres undefined),.,-1,-6,8,.,.
CSc1ccccc1NC(=O)c1cc2ncc(Br)cn2n1,-1,12,4,-4,-19,59*
Brc1ccccc1Cn1cnc2ccccc21,.,10,76*,3,.,.
NCCCC[C@H](NC(=O)C1CCNCC1)c1nnc(CN)o1,0,6,12,-3,90*,35
O=C(Cn1c(=O)n(-c2ccccc2)c(=O)c2sccc21)N1CCCC1,0,-2,-2,-2,6,105*
COC(=O)[C@H]1[C@H]2C[C@@H]3c4[nH]c5cc(OC)ccc5c4CCN3C[C@H]2C[C@@H](OC(=O)c2cc(OC)c(OC)c(OC)c2)[C@@H]1OC,.,-7,6,-7,.,.
Cc1ccc(/C=N/N=C/c2ccc(C)cc2)cc1,0,4,5,2,-28,6
CC(C)NC(=O)Nc1cccc2c1O[C@H](CN(C)S(C)(=O)=O)[C@@H](C)CN([C@H](C)CO)C2=O,.,.,.,3,.,.
CSc1ncccc1C(=O)NCC(c1cccs1)N1CCOCC1 (centres undefined),.,3,2,6,.,.
CC1(C)CC(=O)C(N=Nc2cc(Cl)c(Cl)c(Cl)c2)=C(O)C1,42*,4,-1,-4,-34,1
COc1cc(/C=N/NC(=O)CSc2n[nH]c(=O)[nH]c2=O)cc(OC)c1O,8,10,6,3,-34,61*
Cc1cccc(NC(=S)NC2CCN(Cc3ccccc3)CC2)c1C,-9,16,5,-1,20,-22
COc1ccc(NC(=O)CNC(=O)Cn2cnc3sc4c(c3c2=O)CCCC4)cc1OC,.,-6,-2,-6,.,.
COc1ccc(OC)c(C2=C/C(=C/c3ccccn3)C(=O)O2)c1,-3,2,31*,-58,-7,22
O=C(c1ccco1)N(CCC(c1ccccc1)c1ccco1)Cc1ccco1 (centres undefined),2,12,0,-11,-9,62*
Cn1cc(Cl)c(C(=O)Nc2nc3ccc([N+](=O)[O-])cc3s2)n1,-1,7,4,1,52*,62*
NC(=O)C1CCCN(C(=O)CCC(=O)c2cccs2)C1 (centres undefined),.,.,.,5,.,.
CCOc1ccc(N2CC(C(=O)N3CCCCCC3)CC2=O)cc1 (centres undefined),.,-3,0,4,.,.
CC(C)[C@H](NC(=O)N1CC(=O)Nc2ccccc21)C(=O)N1CCC(C(=O)O)CC1,.,6,-1,4,.,.
CC1=C(C#N)C(=O)N(C2CCS(=O)(=O)C2)C(=O)/C1=C\c1ccc(C)o1 (centres undefined),.,52*,30*,-10,4,93*

# Screening results deposited in PubChem by several laboratories.
